Experimental findings from PubChem BioAssay are described below.

SMILES strings stand for the structures. Unmarked numbers belong to inactive results. How the calls were made is not given here.

In general, inhibition refers to the share of the control response that was lost under treatment.

The test deals with Pantothenate synthetase (Mycobacterium tuberculosis (strain ATCC 25618 / H37Rv)) (UniProt P9WIL5). Nature of the test: Coupled enzyme confirmation of inhibitors against recombinant Mtb PanC (AID 375).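 Further: 0% = full reaction with vehicle and 100% = no enzyme background.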 As to conditions: coupled enzyme assay; at 10 µM, stronger effect = higher value.
Chain of Pantothenate synthetase (Mycobacterium tuberculosis (strain ATCC 25618 / H37Rv)) (P9WIL5 whole entry, looked up): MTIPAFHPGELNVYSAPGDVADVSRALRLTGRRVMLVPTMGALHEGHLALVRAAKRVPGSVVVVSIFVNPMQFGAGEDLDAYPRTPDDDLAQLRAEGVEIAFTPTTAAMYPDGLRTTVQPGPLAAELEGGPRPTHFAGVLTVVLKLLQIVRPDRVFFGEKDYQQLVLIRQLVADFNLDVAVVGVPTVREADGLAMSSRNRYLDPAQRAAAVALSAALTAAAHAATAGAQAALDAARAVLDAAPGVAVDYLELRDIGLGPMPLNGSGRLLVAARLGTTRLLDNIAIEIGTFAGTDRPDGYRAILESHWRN
On to `CC(C)CCNC(=O)NC(=O)CSc1nnc(COc2ccccc2Cl)o1`, for which the inhibition was 7%.
For `CC1CCN(C(=O)CN2C(=O)C(C)(C)Oc3ccc(C(=O)NC4CCCC4)cc32)CC1`, the inhibition was 0%.
For `Cc1cc(OCC(=O)N2CCOCC2)cc2oc(=O)c3ccccc3c12` the value was 0%; for `CC1Cc2ccccc2N1C(=O)C12CCC(C)(C(=O)C1)C2(C)C` (stereo not given), 3%; for `COC(=O)c1c(NC(=O)CSc2nnc(-c3cccnc3)n2Cc2ccco2)sc(C)c1C`, 0%.
For `COC(=O)NCC(c1cccnc1)N1CCOCC1` (stereo not given) the value was 0%; for `O=C(C1CC2CCC1C2)N1CCN(Cc2ccc3c(c2)OCO3)CC1` (stereo not given), 8%; for `CCn1c(=O)cc(SCC(=O)Nc2ccc3c(c2)OCO3)c2ccccc21`, 0%.
In the case of `O=C(CCN1C(=O)c2ccccc2C1=O)Nc1ccc(F)cc1` it was 0%.
Take `CC(=O)Nc1nc(-c2ccc(Cl)cc2)nc(C)c1C(C)=O`: the inhibition is 0%.
Regarding `CCCN(CCC)S(=O)(=O)c1ccc(NS(C)(=O)=O)cc1`, the inhibition is 0%.
In the case of `COCCOC(=O)/C=C1/NC(=O)CS1` it was 0%; in that of `O=C(Nc1cccc2c1CCCC2)C1CCN(c2nnnn2-c2ccccc2)CC1`, 5%; in that of `COC(=O)CC1SCCNC1=O` (stereo not given), 0%.
Consider `O=C(Nc1ccc2c(c1)OCCO2)C1CCN(C(=O)c2ccc(F)cc2)CC1`, for which the inhibition was 0%.
For `COc1ccc2nc(SCC(=O)NC(C)C)[nH]c2c1` the value was 0%; for `Nc1ccc(-n2c(N)c(C(=O)NCc3ccc4c(c3)OCO4)c3nc4ccccc4nc32)cc1`, 14%; for `Cc1cccc(C(OC(=O)c2ccco2)C(=O)NCc2ccccc2)n1` (stereo not given), 4%.
Consider `CCN(CC)S(=O)(=O)c1ccc2c(c1)nc(SCn1nnc3ccccc3c1=O)n2CC`, for which the inhibition is 0%.
With `COc1cc(NC(=O)c2cc(-n3cnnc3)ccc2Cl)cc(OC)c1`, the inhibition was 2%.
For `C[N+]12CCC(CC1)C(OC(=O)C(O)(c1ccccc1)c1ccccc1)C2` (stereo not given) the value was 0%.
For `CCCCc1noc2c1/C(=N\O)CC(c1ccccc1)C2` (stereo not given) the value was 3%.
For `Cc1ccc(S(=O)(=O)NCCOC(=O)Nc2sc(=S)n(C)c2C)cc1` the value was 0%.
On to `Cc1ccc(OCC(O)Cn2c(=N)n(CCN3CCCCC3)c3ccccc32)cc1` (stereo not given), for which the inhibition is 0%.
Regarding `Cn1c(=O)c(C(=S)NC(=O)C2CC2)c(N)n(Cc2ccccc2)c1=O`, the inhibition was 3%.
As for `COc1ccc(C(C(=O)NC2CCCCC2)N2CCC3(CC2)OCCO3)cc1` (stereo not given), the inhibition is 0%.
In the case of `COc1ccc(CC(=O)Nc2ccc(-c3nnc(-c4ccc(C)cc4)o3)cc2)cc1` it was 4%.
For `COc1ccccc1CN1C(=O)CCC1(C)C(=O)NC1CCCCCC1` (stereo not given) the value was 8%.
Consider `CCc1cccc2c(=O)c(C(=O)N3CCCCCC3)c[nH]c12`, for which the inhibition was 0%.
`COc1cc(C(=O)N2c3ccccc3CC2C)cc(OC)c1OC` (stereo not given): the inhibition was 0%.
Consider `CCC(C)(C)n1nnnc1C(c1ccncc1)N1CCN(c2cccc(OC)c2)CC1` (stereo not given), for which the inhibition is 0%.
In the case of `Cc1cc(N)n2nc(-c3ccccc3)cc2n1` it was 0%; in that of `Cc1ccc2cc(C#N)c(NCCCNC(=O)C3CCCO3)nc2c1` (stereo not given), 0%.
In the case of `CCOC(=O)c1cccc(NC(=O)CSc2nnc(C3CCCCC3)n2C)c1` it was 2%.
In the case of `CCCS(=O)(=O)N1CCN(C(=O)CCC2CCCC2)CC1` it was 0%; in that of `Nn1cc(-c2ccccc2)nc1SCC(=O)N1CCN(S(=O)(=O)c2ccccc2)CC1`, 0%; in that of `C1CCC2=NCCCN2CC1`, 7%.
With `OC(CN1CCCCC1)Cn1c(C(F)(F)F)nc2ccccc21` (stereo not given), the inhibition is 9%.
In the case of `CCCCOC(=O)Cn1c(=O)oc2ccc(C)cc21` it was 0%; in that of `CCOC(=O)C1CCN(c2nc3ccccc3nc2C(C#N)C(=O)OCCOC)CC1` (stereo not given), 0%.
